Screening results deposited in PubChem BioAssay by several laboratories.
PrPC TRFRET: inhibitors of human cell surface prion protein PrPC, primary screen, cell-based, TR-FRET | Major prion protein (Homo sapiens), P04156 | inhibition, % at 13.8 µM | TR-FRET read-out | actives 0.43% (n = 370,000); in the data active = inhibition above about 24%; also: 0% = median of the test wells and 100% = reference compound wells
Y pestis TopoI: Yersinia pestis topoisomerase I inhibitors, primary screen, biochemical, cleavage product accumulation, plate reader, single point; actives 0.064% (n = 360,000); activity, % at 10 µM; AID 504884, 2011; Y. pestis Topo-I cleavage product accumulation; in the data active = activity above about 50%, passing the limit was not always enough
TcdB GH inh: TcdB glycohydrolase inhibitors, primary screen, biochemical, single point, plate reader; Toxin B (Clostridioides difficile), P18177; TcdB glycohydrolase enzymatic assay; inhibition, % at 9.99 µM; actives 0.24% (n = 350,000); AID 652162, 2013; in the data active = inhibition above about 10%
Mtb FBA inh: Mtb FBA enzyme inhibitors, primary screen, biochemical, fluorescence, strain H37Rv | Fructose-bisphosphate aldolase (Mycobacterium tuberculosis (strain ATCC 25618 / H37Rv)), … | purified M. tuberculosis FBA, fluorescence read-out | inhibition, % at 1 µM | actives 2.3% (n = 360,000);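 also: 0% = vehicle and 100% = reference inhibitor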
GDH-TPI counter-1: GDH-TPI coupling enzyme inhibitors, primary screen, artefact control for M. tuberculosis FBA inhibitor project, biochemical, absorbance, full deck; GDH-TPI coupled enzyme counterscreen, NADH absorbance; inhibition, % at 4.8 µM; actives 1.2% (n = 360,000); AID 588335, 2011; in the data active = inhibition above about 30%;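 also: 0% = DMSO wells and 100% = wells lacking the enzyme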
Mtb FBA inh conf: M. tuberculosis aldolase blockers, biochemical, fluorescence, strain H37Rv, confirmation; AID 651616, 2012; shares compounds with Mtb FBA inh; purified M. tuberculosis FBA, fluorescence read-out; actives 78% (n = 5,600); inhibition, % at 1 µM;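 also: 0% = vehicle wells and 100% = reference inhibitor wells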
GDH-TPI counter-2: GDH-TPI coupling enzyme inhibitors, artefact control for M. tuberculosis FBA inhibitor project, biochemical, fluorescence, high throughput; shares compounds with Mtb FBA inh; GDH-TPI coupled enzyme counterscreen; inhibition, % at 1 µM; actives 81% (n = 5,600); AID 652141, 2013; in the data active = inhibition above about 10%
An asterisk follows results filed as active; nt = no result shown; + = active, no number. This is a sample that favours compounds with a hit; in the whole collection about 3.2% have one here. Rule as the data show it, unless noted: active = inhibition above about 27%; inactive = the rest.

SMILES	PrPC TRFRET	Y pestis TopoI	TcdB GH inh	Mtb FBA inh	GDH-TPI counter-1	Mtb FBA inh conf	GDH-TPI counter-2
Cc1[nH]c2ccc(C(=O)N3CCN(c4ccc(F)cc4)CC3)cc2c1C	6.6	18.0	0.6	30.3*	9.5	158.2*	119.8*
COc1cc(CNc2ncnc3c2[nH]c2ccc(C)cc23)cc(OC)c1	13.7	-5.0	-0.6	35.4*	4.8	-5.3	-0.5
COc1ccccc1COC(=O)N/C=C/c1ccco1	4.6	7.3	-0.4	42.9*	-1.6	163.2*	120.9*
Nc1c(C(=O)NCc2ccco2)c2nc3ccccc3nc2n1CCN1CCOCC1	-7.2	7.9	nt	72.4*	13.6	107.5*	88.9*
c1ccc(C2=NN(c3ccccc3)CC2)cc1	4.5	-2.2	0.2	48.5*	24.7	-1.7	-5.1
COc1cccc(C#Cc2ccc([C@@H]3[C@H]4CN(C(=O)Cc5cccnc5)CC(=O)N4[C@H]3CO)cc2)c1	nt	nt	-1.4	nt	nt	nt	nt
COc1ccc2oc(C(=O)OCC(=O)N3CCCCC3)c(C)c2c1	-6.4	-1.0	-0.8	37.5*	3.5	125.2*	113.1*
Cc1ccc(CNC(=O)CN(C(=O)C2(C)CC(=O)N=C3C=CC=CN32)c2ccccc2F)cc1 (stereo unspecified)	-0.6	16.2	-1.4	82.4*	3.0	77.0*	52.9*
C[C@H]1CN([C@@H](C)CO)C(=O)c2cc(NS(=O)(=O)c3cccs3)ccc2O[C@@H]1CN(C)Cc1ccc(C(=O)O)cc1	nt	nt	-0.8	nt	nt	nt	nt
Cc1ccc(S(=O)(=O)NCC[C@H]2CC[C@@H](NC(=O)c3cccnc3)[C@@H](CO)O2)cc1	nt	nt	-0.4	nt	nt	nt	nt
C[C@@H]1CCCCO[C@H](CN(C)C)[C@H](C)CN([C@@H](C)CO)C(=O)c2cc(NC(=O)Nc3ccccc3)ccc2O1	nt	nt	1.1	nt	nt	nt	nt
O=C(N/C(=C\c1cccc([N+](=O)[O-])c1)C(=O)N1CCOCC1)c1ccco1	-12.6	-0.4	1.4	64.9*	20.1	176.1*	142.2*
Cc1cc2c(c(=O)n1CCc1ccccc1)C(c1ccco1)C(C#N)=C(N)O2 (stereo unspecified)	-6.0	11.4	nt	40.1*	5.5	1.9	-3.0
Cc1ccc(CNC(=O)CN(C(=O)C2(C)CC(=O)N=C3C=CC=CN32)c2ccc(F)cc2)cc1 (stereo unspecified)	-2.1	2.4	0.9	69.3*	8.6	-2.3	-5.2
O=C1N/C(=N\S(=O)(=O)c2ccccc2)S/C1=C\c1cc([N+](=O)[O-])ccc1O	-10.3	1.9	-0.7	-17.5	10.3	nt	nt
CCc1nnc(N/N=C/c2cccs2)n1N	-7.0	1.0	nt	-7.6	16.0	nt	nt
C[C@@H]1CCCCO[C@@H](CN(C)C(=O)Nc2ccc3c(c2)OCO3)[C@H](C)CN([C@H](C)CO)C(=O)c2cc(NC(=O)Nc3ccc4c(c3)OCO4)ccc2O1	nt	nt	1.5	nt	nt	nt	nt
COc1ccccc1Nc1ccc2c(O)cc(S(=O)(=O)O)cc2c1	-6.2	-20.7	2.2	21.4	17.7	nt	nt
COc1ccc(-n2c(N)c(C(=O)NCc3ccco3)c3nc4ccccc4nc32)c(OC)c1	-18.2	14.5	0.4	59.6*	4.4	-1.4	-5.0
Cc1cc(-c2ccc(Cl)cc2)n2ncnc2n1	1.3	-1.6	1.9	27.5*	9.6	100.7*	91.0*
O=C(O)c1ccc(N2C(=O)c3cccc4cccc(c34)C2=O)cc1	-45.5	0.7	1.5	10.6	38.1*	nt	nt
Cc1ccc(S(=O)(=O)N(C)C[C@H]2OCCCC[C@H](C)Oc3ccc(NC(=O)NC(C)C)cc3C(=O)N([C@H](C)CO)C[C@@H]2C)cc1	nt	nt	0.2	nt	nt	nt	nt
Cc1ccc(N(C(=O)CCC(=O)Nc2cc(C)on2)C(C(=O)NC2CCCC2)c2ccccc2)cc1 (stereo unspecified)	5.9	31.6	2.0	0.5	7.8	nt	nt
c1ccc(-c2cc3ccccc3[nH]2)cc1	10.8	-14.3	0.5	60.1*	5.3	114.0*	93.4*
CC(Oc1ccccc1)c1ccnc2nc(N3CCOCC3)nn12 (stereo unspecified)	-7.0	12.4	0.7	15.7	9.4	nt	nt
SMILES	PrPC TRFRET	Y pestis TopoI	TcdB GH inh	Mtb FBA inh	GDH-TPI counter-1	Mtb FBA inh conf	GDH-TPI counter-2
Cc1noc(C)c1NC(=O)Nc1cccc2c1O[C@H](CN(C)C(=O)Nc1ccccc1)[C@H](C)CN([C@H](C)CO)C2=O	nt	nt	0.8	nt	nt	nt	nt
COc1cccc(Cn2c3ccc(NC(=O)Cc4ccccc4C)cc3c(=O)n2C)c1	-0.9	-7.8	1.5	89.4*	2.7	+	+
CCCc1nnc(NC(=O)C(=O)NCCN(CC)CC)s1	-0.2	2.1	-0.6	-0.8	2.9	nt	nt
N#C/C(=C\c1cccc([N+](=O)[O-])c1)C(=O)NCC1CCCO1 (stereo unspecified)	0.3	2.2	0.0	3.2	-2.2	nt	nt
CCCn1nc2cc(C(=O)NCCc3cccs3)ccc2c1OCC	-1.6	6.0	-1.8	54.7*	18.7	-5.9	-5.9
COc1cccc(-c2ccc3c(c2)[C@@H]2[C@@H](CCN2C(=O)Cc2ccccc2)[C@H](CO)N3)c1	nt	nt	-1.3	nt	nt	nt	nt
C[C@@H]1CN([C@H](C)CO)C(=O)c2cccc(NS(=O)(=O)c3cccs3)c2O[C@@H]1CN(C)S(=O)(=O)c1ccccc1	nt	nt	0.4	nt	nt	nt	nt
N#Cc1cccn1-c1nccc(-c2cccs2)n1	9.0	9.0	0.9	-5.4	4.2	nt	nt
O=S(=O)(NC1c2cccc3cccc(c23)C1N1CCNCC1)c1ccccc1 (stereo unspecified)	-9.7	2.6	nt	0.1	14.0	nt	nt
O=c1c(Cl)c(O)c2cccc3c4ccccc4n1c23	22.8	-0.4	0.0	85.5*	15.3	85.7*	63.6*
CN(C)c1ccc(/C=N\Nc2nc(-c3ccccc3)cc(=O)[nH]2)cc1	0.4	3.1	1.8	-0.5	12.9	nt	nt
CO[C@@H]1CN(C)C(=O)c2cc(NC(C)=O)ccc2OC[C@H](C)N(Cc2ccc(F)cc2)C[C@@H]1C	nt	nt	0.0	nt	nt	nt	nt
N#Cc1c(NCCCO)nc(NCc2ccccc2)c2c1CCN(Cc1ccccc1)C2	-17.2	23.3	nt	32.1*	8.1	115.7*	107.9*
O=C(C[C@H]1C[C@@H]2c3cc(NC(=O)c4ccc5c(c4)OCO5)ccc3O[C@@H]2[C@H](CO)O1)NCc1cccc(F)c1	nt	nt	7.7	nt	nt	nt	nt
O=C(NCc1ccco1)C1CCN(c2ccc(N3CCOCC3)nn2)CC1	-17.4	5.6	-0.3	27.2*	0.5	-2.5	-2.8
O=C(C[C@H]1C=C[C@@H](NS(=O)(=O)c2ccc(F)cc2)[C@H](CO)O1)NCc1ccccc1F	nt	nt	0.0	nt	nt	nt	nt
Cc1nn(CC(=O)Nc2ccc3c(c2)nc(CCN2CCCCC2)n3C)c(=O)c2ccccc12	-1.6	1.9	0.1	10.0	-3.7	nt	nt
